MITF inh: MITF inhibitors, primary screen, biochemical, AlphaScreen, human; AlphaScreen MITF homodimerization, bead proximity signal; AID 1259374, 2018; 650,000 compounds, 0.91% hits; inhibition, % at 2.6 µM; in the data active = inhibition above about 50%;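 also: 0% = vehicle wells with protein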
TEAD-YAP block: TEAD-YAP interaction inhibition, primary screen, TEAD-YAP interaction inhibitor project, luminescence, HEK-TIYL cells. TEAD-Gal4/YAP UAS-luciferase luminescence. AID 1259422, 2018. 640,000 compounds, 1.4% hits. inhibition, % at 9.12 µM; in the data active = inhibition above about 32%;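 also: 0% = median of test compound wells and 100% = reference inhibitor wells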
GPR151 activ: activators of human GPR151, primary screen, cell-based, PathHunter beta-arrestin, luminescence. G-protein coupled receptor 151 (Homo sapiens), Q8TDV0. PathHunter beta-arrestin GPR151 cells. activation, % at 11.2 µM. 650,000 compounds, 1% hits; in the data active = activation above about 4.9%;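 also: 0% = median of compound wells and 100% = cells with positive control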
FBW7 activator: FBW7 E3 ligase activators, primary screen, biochemical, AlphaScreen, human; 650,000 compounds, 0.13% hits; normalized activity (activation), % at 26.1 µM; F-box/WD repeat-containing protein 7 (Homo sapiens), Q969H0; AID 1259310, 2017; AlphaScreen FBW7–phospho-cyclin E peptide binding, activator screen; in the data active = normalized activity above about 1.9%;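 also: purified mutant Fbw7 with reduced substrate affinity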
Target sequence (Q969H0 whole entry, looked up): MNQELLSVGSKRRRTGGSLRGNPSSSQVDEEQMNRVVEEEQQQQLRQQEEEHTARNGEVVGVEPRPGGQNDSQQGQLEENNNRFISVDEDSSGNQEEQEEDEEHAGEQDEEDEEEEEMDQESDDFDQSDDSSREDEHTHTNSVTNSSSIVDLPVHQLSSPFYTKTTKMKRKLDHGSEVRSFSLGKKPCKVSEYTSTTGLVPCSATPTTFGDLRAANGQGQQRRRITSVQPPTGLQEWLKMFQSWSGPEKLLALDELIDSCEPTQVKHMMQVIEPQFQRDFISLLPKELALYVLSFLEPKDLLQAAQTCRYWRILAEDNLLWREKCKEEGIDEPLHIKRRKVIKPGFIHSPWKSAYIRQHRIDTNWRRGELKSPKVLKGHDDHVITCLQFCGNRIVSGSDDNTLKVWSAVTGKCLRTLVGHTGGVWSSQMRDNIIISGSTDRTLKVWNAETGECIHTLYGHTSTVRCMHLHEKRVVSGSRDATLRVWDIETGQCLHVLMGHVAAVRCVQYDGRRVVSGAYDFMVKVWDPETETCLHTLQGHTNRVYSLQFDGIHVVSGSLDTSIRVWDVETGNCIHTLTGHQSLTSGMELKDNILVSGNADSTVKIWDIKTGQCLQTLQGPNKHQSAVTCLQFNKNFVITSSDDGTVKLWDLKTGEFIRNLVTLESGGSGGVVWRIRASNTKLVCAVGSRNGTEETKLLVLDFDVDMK
The depositor's hits bear a star. In the library only some 3.5% were active in any assay of this set; here they are far more common.

For COc1cc(C(=O)NCCc2c(C)[nH]c3ccc(OC(F)(F)F)cc23)cc(OC)c1OC the results were MITF inh -7, TEAD-YAP block -10, GPR151 activ 2 and FBW7 activator 0.
`OCCC1CCCCN1c1ccnc2c(-c3ccc(F)cc3)cnn12` (stereo unspecified) gave MITF inh -25, TEAD-YAP block 97*, GPR151 activ 1 and FBW7 activator 0.
`O=CNc1cccc2c1sc1nc[nH]c(=O)c12` gave MITF inh 8, TEAD-YAP block 53*, GPR151 activ 2 and FBW7 activator 0.
Cc1ccc2[nH]c(=O)c(CN(CC3CCCO3)S(=O)(=O)c3ccccc3)cc2c1 (stereo unspecified) was read as MITF inh -13, TEAD-YAP block -4, GPR151 activ 0 and FBW7 activator 0.
Screening COc1ccc(CCNc2nc(-c3ccccc3)ncc2C)cc1 returned MITF inh -4, TEAD-YAP block 42*, GPR151 activ -2 and FBW7 activator 0.
`CCCN1CCc2nc(NC(=O)c3sc4ccccc4c3Cl)sc2C1` gave MITF inh 8, TEAD-YAP block 34*, GPR151 activ -1 and FBW7 activator 0.
For CCOC(=O)C1=C(c2ccccc2)N=c2s/c(=C\c3cccc(O)c3)c(=O)n2C1c1cc(C(C)C)c(OC)cc1C (stereo unspecified) the results were MITF inh -4, TEAD-YAP block 4, GPR151 activ -1 and FBW7 activator 1.
For COc1ccccc1-c1ccc(/C=C/C(=O)c2ccco2)o1 the results were MITF inh 11, TEAD-YAP block -49, GPR151 activ -1 and FBW7 activator 1.
`CC(C)(C)n1nc2c(c1NC(=O)c1cc(Cl)ccc1Cl)CSC2` gave MITF inh 4, TEAD-YAP block 3, GPR151 activ -1 and FBW7 activator 0.
Cc1nnc(SCC(=O)Nc2nc3c(s2)CC(C)CC3)s1 (stereo unspecified) was read as MITF inh 2, TEAD-YAP block -16, GPR151 activ 0 and FBW7 activator 0.
CCC(=O)Oc1ccc(-c2nc(-c3ccc(OC)cc3)no2)cc1 was read as MITF inh 1, TEAD-YAP block 44*, GPR151 activ -7 and FBW7 activator 0.
Screening CCCCNC(=O)c1c(Cl)nc(Cl)c([N+](=O)[O-])c1Cl returned MITF inh 0, TEAD-YAP block 45*, GPR151 activ -1 and FBW7 activator 0.
Screening CCN1C(=O)N(CC)C(NNC(N)=S)C1NNC(N)=S (stereo unspecified) returned MITF inh -9, TEAD-YAP block 90*, GPR151 activ 1 and FBW7 activator 0.
Screening CN(C)c1ccc(/C=C/CN2CCc3nnc(C4CCCO4)n3CC2)cc1 (stereo unspecified) returned MITF inh 4, TEAD-YAP block -14, GPR151 activ 1 and FBW7 activator 0.
`c1csc(-c2cnc3ccc(NC4CCOCC4)nn23)c1` gave MITF inh -8, TEAD-YAP block 47*, GPR151 activ -1 and FBW7 activator 0.
For O=C(N(c1cccc(C(F)(F)F)c1)C1C=CS(=O)(=O)C1)C(Cl)(Cl)Cl (stereo unspecified) the results were MITF inh -3, TEAD-YAP block 53*, GPR151 activ -1 and FBW7 activator 0.
CCOc1ccc(NC(=O)c2ccc(O)cc2)cc1 was read as MITF inh 1, TEAD-YAP block 64*, GPR151 activ -3 and FBW7 activator 1.
Screening CCOC(=O)c1[nH]c(C)c(C(=O)Nc2ccccc2SC)c1C returned MITF inh -3, TEAD-YAP block 52*, GPR151 activ 1 and FBW7 activator 0.
For Nc1c(C(=O)c2ccc(Cl)cc2)sc2nc3c(cc12)CCCC3 the results were MITF inh 11, TEAD-YAP block 9, GPR151 activ 0 and FBW7 activator 0.
Screening CCn1cc(/C=C(/C#N)C(N)=O)c2ccccc21 returned MITF inh 10, TEAD-YAP block 4, GPR151 activ 0 and FBW7 activator 0.
For CC(=O)N1CCc2c(sc(NC(=O)c3ccc(C)cc3)c2C#N)C1 the results were MITF inh -5, TEAD-YAP block 39*, GPR151 activ 0 and FBW7 activator 0.
Screening COCCCN1C(=O)c2[nH]nc(-c3ccccc3O)c2C1c1cccc(O)c1 (stereo unspecified) returned MITF inh 11, TEAD-YAP block 3, GPR151 activ 0 and FBW7 activator 0.
For COCCN(CCOC)S(=O)(=O)c1ccc(C(=O)Nc2nc(-c3ccc(C)cc3C)cs2)cc1 the results were MITF inh -3, TEAD-YAP block 36*, GPR151 activ 1 and FBW7 activator 0.
Screening CCCCCCSc1nc2sc3c(c2c(=O)n1-c1ccc(C)cc1)CC(C)(C)OC3 returned MITF inh 10, TEAD-YAP block 1, GPR151 activ 1 and FBW7 activator 0.
COc1ccc2c(c1OC)C(=O)OC2CC(=O)c1c(C)cc(C)cc1O (stereo unspecified) was read as MITF inh 15, TEAD-YAP block -2, GPR151 activ 0 and FBW7 activator 1.
FC(F)(F)c1cccc(CNc2nc(Nc3cccnc3)nc3c2ncn3-c2ccccc2)c1 was read as MITF inh 18, TEAD-YAP block 46*, GPR151 activ -1 and FBW7 activator 0.
COc1cc(Nc2nc(Nc3nc4ccccc4n3C)nc3c2ncn3-c2ccsc2)cc(OC)c1OC was read as MITF inh 14, TEAD-YAP block 37*, GPR151 activ -2 and FBW7 activator 0.
For CCC(C)c1ccccc1OCCCNCCOC (stereo unspecified) the results were MITF inh 13, TEAD-YAP block 1, GPR151 activ 0 and FBW7 activator 0.
For O=C(COC(=O)/C=C/c1cccc(C(F)(F)F)c1)NNC(=O)c1ccccc1 the results were MITF inh 1, TEAD-YAP block 9, GPR151 activ -1 and FBW7 activator 0.
Screening CN(C)CCNc1ccn2ncc(-c3ccc4c(c3)OCO4)c2n1 returned MITF inh -1, TEAD-YAP block -3, GPR151 activ -1 and FBW7 activator 2.0*.
`O=C(CNC(=O)c1ccc(F)cc1)OCC(=O)c1ccc[nH]1` gave MITF inh 2, TEAD-YAP block 5, GPR151 activ 3 and FBW7 activator 0.
For O=C(Nc1ccc(N2CCOCC2)cc1)c1csc(Br)n1 the results were MITF inh 19, TEAD-YAP block 52*, GPR151 activ -10 and FBW7 activator 0.
For CO[C@H]1[C@@H]([C@@]2(C)O[C@@H]2CC=C(C)C)[C@]2(CC[C@H]1OC(=O)/C=C/C=C/C=C/C=C/C(=O)O)CO2 the results were MITF inh -6, TEAD-YAP block 46*, GPR151 activ 1 and FBW7 activator 0.

Assay outcomes deposited in PubChem by The Scripps Research Institute Molecular Screening Center.
